From PubChem
Tau fibril ThT: inhibitors of human tau fibril formation, thioflavin T binding. P10636. recombinant tau K18 P301L, heparin-induced fibrillization, ThT fluorescence. Potency, µM (top dose mostly 57.4 µM), inactives show at the top dose activity, negative = inhibition, hits mostly inhibitors. 270,000 compounds, 2.1% hits. AID 1460; also: potency is read from the fitted curve at half-maximal effect; nearly all actives have a fitted effect of over 55% in size
Target sequence (P10636 561-689 P618L limits assumed): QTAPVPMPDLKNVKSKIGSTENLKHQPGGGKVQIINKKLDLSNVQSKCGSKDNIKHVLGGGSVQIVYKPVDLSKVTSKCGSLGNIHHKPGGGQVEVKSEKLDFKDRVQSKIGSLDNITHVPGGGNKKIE
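K18 P301L tau (15 uM + 0.24 uM Alexa 594-tagged), heparin 20 uM, NaOAc pH 7, 6 h 37 C; ThT 30 uM, 1 h RT, ex 450/em 510 nm.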
Tau fibril FP: tau fibrillization inhibition (FP); Potency, µM (series often up to 57.7 µM), inactives show top-dose activity, negative = inhibition, usual class: inhibitors; AID 1468; K18 P301L tau heparin fibrillization, Alexa594 FP, 6 h; 280,000 compounds, 0.39% hits; also: potency is read from the fitted curve at half-maximal effect; nearly all actives have a fitted effect of over 55% in size
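Human tau K18 […] P301L fragment, 15 uM unlabeled plus 0.24 uM Alexa 594-labeled tau (final), with compound and 20 uM heparin in 100 mM sodium acetate pH 7; 6 hr at 37 C, then Alexa 594 FP read.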
FBPA coupling cs: counter-screen for Giardia aldolase inhibitors: coupling enzyme system; activity change, negative = inhibition, % at 58.2 µM, hits read low; 290,000 compounds, 0.67% hits; AID 2472; coupling enzyme system counterscreen, AmpLite Red fluorescence; in the data active = activity change below about -30%
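Fluorescence at 525 nm excitation and 598 nm emission measured inhibition of the coupled detection system without aldolase. Compounds (at 57.5 uM final) were preincubated 10 min at room temperature with coupling enzyme reagent before a 20 min substrate/AmpLite Red step.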
KDM4E inh: inhibitors of human JMJD2E histone demethylase | B2RXH2 | JMJD2E catalytic domain, FDH-coupled NADH fluorescence (FDH is formaldehyde dehydrogenase) | Potency, µM (series often up to 57.1 µM), without a hit: at the top dose activity change, negative = inhibition, usual class: inhibitors | 230,000 compounds, 1.6% hits | AID 2147; active = well fitted inhibition curve with a large enough effect, not every such curve was filed as active; inconclusive = small, poorly fitted or top-dose-only effect, or another doubt; inactive = no such curve, though single readings can be large or run the other way;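 also: potency is read from the fitted curve at half-maximal effect; 0% = wells with enzyme and -100% = buffer wells without enzyme; nearly all actives have a fitted effect of over 50% in size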
Target sequence (B2RXH2 1-337 limits assumed): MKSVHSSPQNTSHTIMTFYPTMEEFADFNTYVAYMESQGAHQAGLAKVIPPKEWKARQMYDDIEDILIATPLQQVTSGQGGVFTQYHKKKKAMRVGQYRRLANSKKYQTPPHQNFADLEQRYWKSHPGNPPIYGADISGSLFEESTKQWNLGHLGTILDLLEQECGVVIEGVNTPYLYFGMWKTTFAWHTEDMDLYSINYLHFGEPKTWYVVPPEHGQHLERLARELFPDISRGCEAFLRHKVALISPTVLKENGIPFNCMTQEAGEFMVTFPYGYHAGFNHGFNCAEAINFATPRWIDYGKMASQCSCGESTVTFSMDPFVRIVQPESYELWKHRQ
Tau fluor cs: counter-screen for tau fibril formation inhibitors; AID 1463; Potency, µM (top dose mostly 57.7 µM), for the others: at the highest dose activity change, negative = decrease; tau K18 P301L (four-repeat tau fragment) Alexa594 fluorescence, heparin fibrillization; 280,000 compounds, 0.93% hits; also: potency is read from the fitted curve at half-maximal effect; nearly all actives have a fitted effect of over 55% in size
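Human K18 P301L tau (15 uM unlabeled plus 0.24 uM Alexa 594-labeled, final) in 100 mM sodium acetate pH 7 was mixed with compound and 20 uM heparin and incubated 6 hr at 37 C.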
The depositor's hits bear a star; ! = a repeat was not active; [ ] = another dose, or the depositor's remark. The list is not random: actives were taken first. Their share in the collection is about 3%. Unless noted, calls follow the shape of the dose curve; as a rule, active = well fitted curve in the direction sought with a large enough effect; inconclusive = small, poorly fitted or top-dose-only effect, or another doubt; inactive = no such curve, though single readings can be large; an effect the other way counts as inactive or inconclusive. Unless noted, % is scaled to controls: 0 for no effect and ±100 for the full control effect.

What do the screens show for `COc1ccc(SCCN2CCN(CCc3ccccc3)CCC2=O)cc1`?
FBPA coupling cs: 3

How did O=C1N/C(=N\S(=O)(=O)c2ccccc2)S/C1=C\c1cc([N+](=O)[O-])ccc1O do in these assays?
FBPA coupling cs: 13

What do the screens show for `CCOc1cc(N2CCOCC2)c(OCC)cc1NC(=O)Cc1ccc(OC)c(OC)c1`?
Tau fibril ThT: -17%; Tau fibril FP: 6%; FBPA coupling cs: -41*; KDM4E inh: -23%; Tau fluor cs: -14%

What do the screens show for `COc1cc(SC#N)ccc1N=Cc1c(C)[nH]n(-c2cccc3ccccc23)c1=O`?
Tau fibril ThT: 7.9µM*; Tau fibril FP: inconclusive; FBPA coupling cs: 1; KDM4E inh: 0%; Tau fluor cs: -17%

How did CCOC(=O)c1c(-c2ccccc2)csc1NC(=O)c1nc(S(=O)(=O)CC)ncc1Cl do in these assays?
Tau fibril ThT: 13µM*; Tau fibril FP: inconclusive; Tau fluor cs: inconclusive

What do the screens show for `COc1ccc(S(=O)(=O)NCCc2sc(C)nc2C)cc1F`?
Tau fibril ThT: -11%; Tau fibril FP: -6%; Tau fluor cs: -13%

How did O=C(O)c1cc(Br)ccc1NN=C1CCCCC1 do in these assays?
Tau fibril ThT: 20µM*; Tau fibril FP: -14%; FBPA coupling cs: 1; KDM4E inh: inconclusive; Tau fluor cs: -22%

How did O=C(/C=C/c1ccccc1)NC(=S)NNC(=O)c1cnccn1 do in these assays?
Tau fibril FP: 1%; FBPA coupling cs: 0; KDM4E inh: 8.9µM*; Tau fluor cs: -19%

Results for CC(=O)Nc1ccc(N=Cc2c(O)ccc3ccccc23)cc1 ?
FBPA coupling cs: -11

How did O=C1NC2=C(C(=O)c3ccccc32)C(c2ccccc2)N1 (stereo unspecified) do in these assays?
Tau fibril ThT: 22µM*; Tau fibril FP: inconclusive; FBPA coupling cs: 1; KDM4E inh: -4%; Tau fluor cs: -22%

Results for CCN(CC)[C@@H](C)CN1c2ccccc2Sc2ccccc21 ?
FBPA coupling cs: 5; KDM4E inh: 7.9µM*

How did COc1ccc(NC(=O)CSc2nc(-c3ccccc3)cc(-c3cc(OC)c(OC)c(OC)c3)c2C#N)c(OC)c1 do in these assays?
Tau fibril ThT: -7%; Tau fibril FP: -10%; Tau fluor cs: -20%

Results for O=c1cc(-c2ccccc2)[nH]n1-c1nc2ccccc2[nH]1 ?
Tau fibril ThT: 25µM*; Tau fibril FP: inconclusive; FBPA coupling cs: 5; KDM4E inh: inconclusive; Tau fluor cs: inconclusive

What do the screens show for `Cc1ccc2nc(-c3ccc(Cl)s3)c(Nc3ccc4c(c3)OCCO4)n2c1`?
Tau fibril ThT: -15%; Tau fibril FP: 10%; Tau fluor cs: inconclusive

Results for COc1cc(O)c(/C=N/NC(=O)c2ccncc2)c(OC)c1[N+](=O)[O-] ?
Tau fibril ThT: inconclusive; Tau fibril FP: 13%; FBPA coupling cs: -3; KDM4E inh: 22µM*; Tau fluor cs: -7%

How did O=C(O)CSc1cc(NS(=O)(=O)c2ccc(Cl)cc2)c2ccccc2c1O do in these assays?
FBPA coupling cs: -53*

How did Cc1nc2cc(-c3ccsc3-n3c(C)ccc3C)[nH]n2c(=O)c1Cl do in these assays?
Tau fibril ThT: 14µM*; Tau fibril FP: inconclusive; FBPA coupling cs: -1; KDM4E inh: inconclusive; Tau fluor cs: inconclusive

How did COc1ccc(Cn2c(C(=O)O)c(CNC3CCC(C)CC3)c3ccc(C)cc32)cc1 (stereo unspecified) do in these assays?
Tau fibril ThT: -6%; Tau fibril FP: 11%; Tau fluor cs: -4%

What do the screens show for `O=C(O)[C@H]1O[C@@H](Oc2ccc3ccc(=O)oc3c2)[C@H](O)[C@@H](O)[C@@H]1O`?
FBPA coupling cs: 1

How did CN(C)S(=O)(=O)c1ccc(C(=O)NCCSc2c(-c3ccc(Br)cc3)[nH]c3ccccc23)cc1 do in these assays?
Tau fibril ThT: -6%; Tau fibril FP: inconclusive; Tau fluor cs: 4.5µM*[quencher]

What do the screens show for `CC/C=C\C/C=C\C/C=C\CCCCCCCC(=O)O`?
Tau fibril ThT: 28µM*!; Tau fibril FP: inconclusive; FBPA coupling cs: 2; KDM4E inh: inconclusive; Tau fluor cs: -15%

How did CCOC(=O)c1sc(NC(=O)CSc2nc(C)cc(-c3ccccc3)n2)c(C#N)c1C do in these assays?
Tau fibril ThT: 35µM*; Tau fibril FP: inconclusive; FBPA coupling cs: 5; KDM4E inh: -6%; Tau fluor cs: inconclusive

How did Cc1cc(N)n2ncc(-c3ccc(F)cc3)c2n1 do in these assays?
Tau fibril ThT: inconclusive; Tau fibril FP: inconclusive; FBPA coupling cs: 0; KDM4E inh: inconclusive; Tau fluor cs: inconclusive

Results for O=c1[nH]c2ccccc2nc1N1CCOCC1 ?
Tau fibril ThT: -3%; Tau fibril FP: 4%; FBPA coupling cs: 4; KDM4E inh: -3%; Tau fluor cs: 2%

Results for C=C(C[C@]1(C(=O)OC)CC2(CC=C(C)C)C(=O)C(C(=O)CC(C)C)=C(O)C(CC=C(C)C)(C1)C2=O)C(=O)OC (stereo partly specified) ?
Tau fibril ThT: -5%; Tau fibril FP: 9%; FBPA coupling cs: 3; KDM4E inh: -2%; Tau fluor cs: 2%

What do the screens show for `COc1ccc(C(=O)/C=C/Nc2ccc([N+](=O)[O-])cc2)cc1`?
Tau fibril ThT: inconclusive; Tau fibril FP: -2%; FBPA coupling cs: 1; KDM4E inh: 6%; Tau fluor cs: -11%

What do the screens show for `Nc1ccccc1C(=O)/C=C\c1ccc2c(c1)OCO2`?
Tau fibril ThT: 1.3µM*; Tau fibril FP: 5%[11.6 µM]; FBPA coupling cs: 0; Tau fluor cs: inconclusive

What do the screens show for `N#CC1=C2SCN(c3ccccc3)CN2C(=O)CC1c1ccccc1Cl` (stereo unspecified)?
Tau fibril ThT: 32µM*; Tau fibril FP: inconclusive; FBPA coupling cs: -11; KDM4E inh: inconclusive; Tau fluor cs: -28%

What do the screens show for `COc1ccc(N2CC(NC(=O)c3cc4ccccc4o3)CC2=O)cc1OC` (stereo unspecified)?
Tau fibril ThT: -6%; Tau fibril FP: 0%; Tau fluor cs: -6%

How did CCOc1cc(N2CCOCC2)c(OCC)cc1NC(=O)CSc1n[nH]c(N)n1 do in these assays?
Tau fibril ThT: -2%; Tau fibril FP: 5%; FBPA coupling cs: -20; KDM4E inh: -6%; Tau fluor cs: -7%

How did C#CCOCCOCCOCCNc1nc(N2CCN(C(=O)[C@H](CCCCN)n3cc(C(N)CO)nn3)CC2)nc(N2CCN(C(=O)[C@H](CCC(=O)O)n3cc(C(N)CC(C)C)nn3)CC2)n1 (stereo partly specified) do in these assays?
Tau fibril ThT: 1%; Tau fibril FP: -13%; FBPA coupling cs: -3; KDM4E inh: 20µM*; Tau fluor cs: 4%

Results for CN(C)c1ccc(NC(=O)Cn2cc(S(=O)(=O)Cc3cccc(Cl)c3)c3ccccc32)cc1 ?
Tau fibril ThT: inconclusive; Tau fibril FP: 8%; Tau fluor cs: inconclusive

What do the screens show for `CN(C)c1cncc(C(=O)O)c1`?
Tau fibril ThT: -3%; Tau fibril FP: 2%; FBPA coupling cs: -55*; KDM4E inh: inconclusive; Tau fluor cs: 1%
